# Reference: PubChem BioAssay AID1159580 (chemical genetic matrix, 2015)
# Out of some 5,500 compounds screened, about 2,000 (36%) were called active. Another 18% or so got no clear call; they are omitted. The list shows a part of the results. A number with no mark means an inactive call. No stated cut-off is given here; in the data, active means normalized growth mostly below about 0.91 (no sharp cut-off); inconclusive means no clear call, values can overlap the other calls; inactive means mostly above about 0.92.
# Assay: chemical genetic growth profiling, strain panel (AID 1159580);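 further: tested at 20 µM; growth read once vehicle control cultures reached saturation at 30 °C; 1 = growth at the plate median or of vehicle wells; lower values mean less growth of the strain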
# Conditions: growth OD
smiles,measurement,setting,value
COC(=O)[C@]1(C)CCC[C@]2(C)c3ccc(C(C)C)cc3C(=O)CC12 (stereo partly drawn),normalized growth,"S. cerevisiae deletion strains, locus YJL187C, strain SWE1, hits give low values",0.956
same,normalized growth,"S. cerevisiae deletion strains, locus YJR043C, strain POL32, hits give low values",1.03
same,normalized growth,"S. cerevisiae deletion strains, locus YJR075W, strain HOC1, hits give low values",0.914
same,normalized growth,"S. cerevisiae deletion strains, locus YKL009W, strain mrt4, hits give low values",0.942
same,normalized growth,"S. cerevisiae deletion strains, locus YKL068W, hits give low values",0.984
same,normalized growth,"S. cerevisiae deletion strains, locus YKL160W, strain elf1, hits give low values",0.983
same,normalized growth,"S. cerevisiae deletion strains, locus YKL190W, strain CNB1, hits give low values",0.967
same,normalized growth,"S. cerevisiae deletion strains, locus YKR001C, strain vps1, hits give low values",1.01
same,normalized growth,"S. cerevisiae deletion strains, locus YKR026C, strain gcn3, hits give low values",0.975
same,normalized growth,"S. cerevisiae deletion strains, locus YKR091W, strain srl3, hits give low values",0.96
same,normalized growth,"S. cerevisiae deletion strains, locus YLL001W, strain dnm1, hits give low values",0.986
same,normalized growth,"S. cerevisiae deletion strains, locus YLL026W, hits give low values",0.964
same,normalized growth,"S. cerevisiae deletion strains, locus YLL041C, strain sdh2, hits give low values",0.958
same,normalized growth,"S. cerevisiae deletion strains, locus YLR027C, strain aat2, hits give low values",0.956
same,normalized growth,"S. cerevisiae deletion strains, locus YLR039C, strain RIC1, hits give low values",0.978
same,normalized growth,"S. cerevisiae deletion strains, locus YLR058C, strain SHM2, hits give low values",0.986
same,normalized growth,"S. cerevisiae deletion strains, locus YLR102C, strain apc9, hits give low values",1.01
same,normalized growth,"S. cerevisiae deletion strains, locus YLR221C, strain rsa3, hits give low values",1
same,normalized growth,"S. cerevisiae deletion strains, locus YLR258W, strain gsy2, hits give low values",0.973
same,normalized growth,"S. cerevisiae deletion strains, locus YLR262C, strain YPT6 (second series), hits give low values",0.897
same,normalized growth,"S. cerevisiae deletion strains, locus YLR262C, strain YPT6, hits give low values",0.925
same,normalized growth,"S. cerevisiae deletion strains, locus YLR268W, strain sec22, hits give low values",0.955
same,normalized growth,"S. cerevisiae deletion strains, locus YLR320W, strain mms22, hits give low values",0.991
same,normalized growth,"S. cerevisiae deletion strains, locus YLR330W, strain CHS5, hits give low values",0.997
same,normalized growth,"S. cerevisiae deletion strains, locus YLR342W, strain FKS1 (second series), hits give low values",0.937
same,normalized growth,"S. cerevisiae deletion strains, locus YLR342W, strain FKS1, hits give low values",0.958
same,normalized growth,"S. cerevisiae deletion strains, locus YLR357W, strain rsc2, hits give low values",0.989
same,normalized growth,"S. cerevisiae deletion strains, locus YLR370C, strain arc18, hits give low values",0.949
same,normalized growth,"S. cerevisiae deletion strains, locus YLR371W, strain rom2, hits give low values",1.01
same,normalized growth,"S. cerevisiae deletion strains, locus YLR384C, strain iki3, hits give low values",0.96
same,normalized growth,"S. cerevisiae deletion strains, locus YLR418C, strain cdc73, hits give low values",0.865
same,normalized growth,"S. cerevisiae deletion strains, locus YML016C, strain PPZ1, hits give low values",0.979
same,normalized growth,"S. cerevisiae deletion strains, locus YML032C, strain rad52, hits give low values",1.03
same,normalized growth,"S. cerevisiae deletion strains, locus YML120C, strain ndi1, hits give low values",0.965
same,normalized growth,"S. cerevisiae deletion strains, locus YML124C, strain tub3, hits give low values",0.991
same,normalized growth,"S. cerevisiae deletion strains, locus YMR058W, strain fet3, hits give low values",0.969
same,normalized growth,"S. cerevisiae deletion strains, locus YMR078C, strain ctf18, hits give low values",1
same,normalized growth,"S. cerevisiae deletion strains, locus YMR125W, strain sto1, hits give low values",0.964
same,normalized growth,"S. cerevisiae deletion strains, locus YMR129W, hits give low values",0.956
same,normalized growth,"S. cerevisiae deletion strains, locus YMR205C, strain PFK2, hits give low values",0.934
same,normalized growth,"S. cerevisiae deletion strains, locus YMR223W, strain ubp8, hits give low values",1.02
same,normalized growth,"S. cerevisiae deletion strains, locus YMR231W, strain pep5, hits give low values",0.974
same,normalized growth,"S. cerevisiae deletion strains, locus YMR263W, strain SAP30, hits give low values",0.961
same,normalized growth,"S. cerevisiae deletion strains, locus YMR307W, strain GAS1, hits give low values",0.953
same,normalized growth,"S. cerevisiae deletion strains, locus YNL067W, strain RPL9B, hits give low values",0.936
same,normalized growth,"S. cerevisiae deletion strains, locus YNL071W, strain lat1, hits give low values",0.952
same,normalized growth,"S. cerevisiae deletion strains, locus YNL128W, strain TEP1, hits give low values",0.964
same,normalized growth,"S. cerevisiae deletion strains, locus YNL153C, strain GIM3, hits give low values",0.982
same,normalized growth,"S. cerevisiae deletion strains, locus YNL209W, strain ssb2, hits give low values",0.992
same,normalized growth,"S. cerevisiae deletion strains, locus YNL233W, strain BNI4, hits give low values",0.971
same,normalized growth,"S. cerevisiae deletion strains, locus YNL248C, strain rpa49, hits give low values",0.962
same,normalized growth,"S. cerevisiae deletion strains, locus YNL250W, strain rad50, hits give low values",0.99
same,normalized growth,"S. cerevisiae deletion strains, locus YNL271C, strain bni1, hits give low values",1.01
same,normalized growth,"S. cerevisiae deletion strains, locus YNL298W, strain CLA4, hits give low values",1.01
same,normalized growth,"S. cerevisiae deletion strains, locus YNL307C, strain MCK1, hits give low values",0.985
same,normalized growth,"S. cerevisiae deletion strains, locus YNL322C, strain KRE1 (second series), hits give low values",0.954
same,normalized growth,"S. cerevisiae deletion strains, locus YNL322C, strain KRE1, hits give low values",0.979
same,normalized growth,"S. cerevisiae deletion strains, locus YNR049C, strain mso1, hits give low values",0.964
same,normalized growth,"S. cerevisiae deletion strains, locus YNR052C, strain pop2, hits give low values",1.04
same,normalized growth,"S. cerevisiae deletion strains, locus YOL006C, strain TOP1, hits give low values",0.828
same,normalized growth,"S. cerevisiae deletion strains, locus YOL012C, strain htz1",1.22
same,normalized growth,"S. cerevisiae deletion strains, locus YOL147C, strain pex11, hits give low values",1
same,normalized growth,"S. cerevisiae deletion strains, locus YOR001W, strain rrp6, hits give low values",0.987
same,normalized growth,"S. cerevisiae deletion strains, locus YOR061W, strain CKA2, hits give low values",0.977
same,normalized growth,"S. cerevisiae deletion strains, locus YOR069W, strain VPS5, hits give low values",0.996
same,normalized growth,"S. cerevisiae deletion strains, locus YOR070C, strain gyp1, hits give low values",0.988
same,normalized growth,"S. cerevisiae deletion strains, locus YOR080W, strain dia2, hits give low values",0.965
same,normalized growth,"S. cerevisiae deletion strains, locus YOR083W, strain WHI5, hits give low values",0.996
same,normalized growth,"S. cerevisiae deletion strains, locus YOR106W, strain vam3, hits give low values",0.965
same,normalized growth,"S. cerevisiae deletion strains, locus YOR136W, strain idh2, hits give low values",1.02
same,normalized growth,"S. cerevisiae deletion strains, locus YOR144C, strain elg1, hits give low values",0.998
same,normalized growth,"S. cerevisiae deletion strains, locus YOR184W, strain ser1, hits give low values",0.982
same,normalized growth,"S. cerevisiae deletion strains, locus YOR265W, strain rbl2, hits give low values",0.969
same,normalized growth,"S. cerevisiae deletion strains, locus YOR270C, strain vph1, hits give low values",0.673 (active)
same,normalized growth,"S. cerevisiae deletion strains, locus YOR290C, strain snf2, hits give low values",0.949
same,normalized growth,"S. cerevisiae deletion strains, locus YOR316C, strain cot1, hits give low values",0.998
same,normalized growth,"S. cerevisiae deletion strains, locus YPL051W, strain arl3, hits give low values",0.984
same,normalized growth,"S. cerevisiae deletion strains, locus YPL055C, strain LGE1, hits give low values",0.868
same,normalized growth,"S. cerevisiae deletion strains, locus YPL078C, strain atp4, hits give low values",0.968
same,normalized growth,"S. cerevisiae deletion strains, locus YPL106C, strain sse1, hits give low values",0.989
same,normalized growth,"S. cerevisiae deletion strains, locus YPL240C, strain hsp82, hits give low values",0.968
same,normalized growth,"S. cerevisiae deletion strains, locus YPL241C, strain CIN2, hits give low values",0.974
same,normalized growth,"S. cerevisiae deletion strains, locus YPR119W, strain clb2, hits give low values",0.993
same,normalized growth,"S. cerevisiae deletion strains, locus YPR141C, strain kar3, hits give low values",0.981
same,normalized growth,"S. cerevisiae deletion strains, locus YPR163C, strain tif3, hits give low values",1
same,normalized growth,"S. cerevisiae deletion strains, locus YPR167C, strain met16, hits give low values",0.994
same,normalized growth,"S. cerevisiae deletion strains, strain wtn01, hits give low values",0.978
same,normalized growth,"S. cerevisiae strains, strain wild type, hits give low values",0.993
